Test results published in PubChem BioAssay (EPA / NIEHS).
Active and inactive are the calls of the source. How the source made its calls: active means hit-call score of the fitted dose curve at least 0.9, where 1 is the maximum; inactive means score below 0.9.

How the values were obtained:
[1] = read-out: Human Leukocyte Antigen - DR isotype (HLADR), HLA-DRA (gene 3122); test: BSK_BE3C_HLADR: BioMAP Diversity Plus: BE3C Assay for Human Leukocyte Antigen - DR isotype (HLADR) Biomarker Activity (AID 2283032); conditions: primary human bronchial epithelial cells; actives raise or lower the signal
In short: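 BioMAP BE3C format: human bronchial epithelium, 24 h compound treatment, ELISA detection of HLA-DR, with bidirectional analysis relative to DMSO.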

[2] = read-out: Vascular cell adhesion molecule 1 (VCAM1), VCAM1 (gene 7412); test: BSK_4H_VCAM1: BioMAP Diversity Plus: 4H Assay for Vascular cell adhesion molecule 1 (VCAM1) Biomarker Activity (AID 2283033); conditions: primary human endothelial cells (HUVEC); actives raise or lower the signal;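 on outcome: cell-surface VCAM-1 protein measured by ELISA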
In short: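 In this human endothelial (HUVEC) system, biomarker ELISA was run 24 h after compound addition, and total protein in parallel wells was assessed by SRB at 560 nm; DMSO served as negative control.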

[3] = read-out: Interferon-gamma inducible Protein 10 (IP10), CXCL10 (gene 3627); test: BSK_BE3C_IP10: BioMAP Diversity Plus: BE3C Assay for Interferon-gamma inducible Protein 10 (IP10) Biomarker Activity (AID 2283034); conditions: primary human bronchial epithelial cells; actives raise or lower the signal
In short: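 BE3C cells (human bronchial epithelial, primary); 24 h exposure; ELISA for IP-10; DMSO-referenced bidirectional fit.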

[4] = read-out: Monokine induced gamma interferon (MIG), CXCL9 (gene 4283); test: BSK_BE3C_MIG: BioMAP Diversity Plus: BE3C Assay for Monokine induced gamma interferon (MIG) Biomarker Activity (AID 2283035); conditions: primary human bronchial epithelial cells; actives raise or lower the signal;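 further: MIG protein measured by ELISA in BE3C cultures after 24 h of dosing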
In short: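 hu bronchial epithelial 1° cells, 24 h cpd; MIG by ELISA; bidirectional fit, DMSO = baseline.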

[5] = read-out: Transforming growth factor beta 1 (TGFb1), TGFB1 (gene 7040); test: BSK_BE3C_TGFb1: BioMAP Diversity Plus: BE3C Assay for Transforming growth factor beta 1 (TGFb1) Biomarker Activity (AID 2283036;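 further: TGF-b1 protein level measured by ELISA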); conditions: primary human bronchial epithelial cells; actives raise or lower the signal
In short: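 TGF-b1 measured via ELISA, 24 h after chemical dosing of human bronchial epithelial cells (BE3C). Overt cytotoxicity assessed in parallel by SRB (0.1%, TCA-fixed, 560 nm); analysis bidirectional relative to DMSO.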

[6] = read-out: Plasminogen activator inhibitor-1 (PAI1), SERPINE1 (gene 5054); test: BSK_BE3C_PAI1: BioMAP Diversity Plus: BE3C Assay for Plasminogen activator inhibitor-1 (PAI1) Biomarker Activity (AID 2283037); conditions: primary human bronchial epithelial cells; actives raise or lower the signal
In short: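 In this multiplexed primary-cell system, bronchial epithelial cells receive test chemical and are sampled at 24 h. PAI-1 is read by ELISA, with DMSO serving as negative control for bidirectional fitting.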

[7] = read-out: urokinase plasminogen activator (uPA), PLAU (gene 5328); test: BSK_BE3C_uPA: BioMAP Diversity Plus: BE3C Assay for urokinase plasminogen activator (uPA) Biomarker Activity (AID 2283038); conditions: primary human bronchial epithelial cells; actives raise or lower the signal;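 further: uPA protein level quantified by ELISA in cell cultures; uPA read one day after compound addition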
In short: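 Human primary bronchial epithelial cells were exposed to chemical for 24 h, then uPA levels were measured by ELISA. Responses were fitted bidirectionally against DMSO as negative control and baseline. Parallel SRB staining of total protein gauged overt cytotoxicity.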

[8] = read-out: Urokinase-type plasminogen activator receptor (uPAR), PLAUR (gene 5329); test: BSK_BE3C_uPAR: BioMAP Diversity Plus: BE3C Assay for Urokinase-type plasminogen activator receptor (uPAR) Biomarker Activity (AID 2283039); conditions: primary human bronchial epithelial cells; actives raise or lower the signal;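 further: cells exposed to compound for one day before measurement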
In short: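 Chemically treated human bronchial epithelial cells (lung primary) are assayed for uPAR by ELISA after 24 h, with data fitted in both directions using DMSO as negative control.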

[9] = read-out: Interleukin-6 (IL6), IL6 (gene 3569); test: BSK_CASM3C_IL6: BioMAP Diversity Plus: CASM3C Assay for Interleukin-6 (IL6) Biomarker Activity for (AID 2283040); conditions: primary human coronary artery smooth muscle cells; actives raise or lower the signal
[10] = read-out: Tissue plasminogen activator (tPA), PLAT (gene 5327); test: BSK_BE3C_tPA: BioMAP Diversity Plus: BE3C Assay for Tissue plasminogen activator (tPA) Biomarker Activity (AID 2283041); conditions: primary human bronchial epithelial cells; actives raise or lower the signal;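 further: tPA level quantified by ELISA one day after compound addition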
In short: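 Using human lung primary bronchial epithelial cells, tPA was measured by ELISA 24 h after dosing; data fitted relative to DMSO.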

[11] = read-out: Interleukin-8 (IL8), CXCL8 (gene 3576); test: BSK_CASM3C_IL8: BioMAP Diversity Plus: CASM3C Assay for Interleukin-8 (IL8) Biomarker Activity (AID 2283042); conditions: primary human coronary artery smooth muscle cells; actives raise or lower the signal;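 further: IL-8 protein level quantified by ELISA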
[12] = read-out: Human Leukocyte Antigen - DR isotype (HLADR), HLA-DRA (gene 3122); test: BSK_CASM3C_HLADR: BioMAP Diversity Plus: CASM3C Assay for Human Leukocyte Antigen - DR isotype (HLADR) Biomarker Activity (AID 2283043); conditions: primary human coronary artery smooth muscle cells; actives raise or lower the signal;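 further: cell-surface HLA-DR protein level quantified by ELISA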
[13] = read-out: Macrophage colony-stimulating factor (MCSF), CSF1 (gene 1435); test: BSK_CASM3C_MCSF: BioMAP Diversity Plus: CASM3C Assay for Macrophage colony-stimulating factor (MCSF) Biomarker Activity (AID 2283044); conditions: primary human coronary artery smooth muscle cells; actives raise or lower the signal;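 further: M-CSF protein amount quantified by ELISA after 24 h exposure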
[14] = read-out: Low-density lipoprotein receptor (LDLR), LDLR (gene 3949); test: BSK_CASM3C_LDLR: BioMAP Diversity Plus: CASM3C Assay for Low-density lipoprotein receptor (LDLR) Biomarker Activity (AID 2283045); conditions: primary human coronary artery smooth muscle cells; actives raise or lower the signal;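 further: LDLR protein level on the cell surface quantified by ELISA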
[15] = read-out: Monocyte Chemoattractant Protein-1 (MCP1), CCL2 (gene 6347); test: BSK_CASM3C_MCP1: BioMAP Diversity Plus: CASM3C Assay for Monocyte Chemoattractant Protein-1 (MCP1) Biomarker Activity (AID 2283046); conditions: primary human coronary artery smooth muscle cells; actives raise or lower the signal;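 further: MCP-1 level quantified by ELISA 24 h after dosing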
[16] = BSK_CASM3C_Proliferation: Cell Proliferation Assessment in the BioMAP Diversity Plus: CASM3C Assay (AID 2283047); conditions: primary human coronary artery smooth muscle cells;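 further: sulforhodamine B total protein stain as relative cell number at 560 nm; sub-confluent cells exposed 48 h before staining; fitted both ways against DMSO so gain or loss of cell number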
[17] = read-out: Monokine induced gamma interferon (MIG), CXCL9 (gene 4283); test: BSK_CASM3C_MIG: BioMAP Diversity Plus: CASM3C Assay for Monokine induced gamma interferon (MIG) Biomarker Activity (AID 2283048); conditions: primary human coronary artery smooth muscle cells; actives raise or lower the signal
[18] = read-out: serum amyloid A (SAA), SAA1 (gene 6288); test: BSK_CASM3C_SAA: BioMAP Diversity Plus: CASM3C Assay for serum amyloid A (SAA) Biomarker Activity (AID 2283049); conditions: primary human coronary artery smooth muscle cells; actives raise or lower the signal;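 further: SAA protein level quantified by ELISA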
[19] = BSK_CASM3C_SRB: Viability Assessment in the BioMAP Diversity Plus: CASM3C Assay (AID 2283050); conditions: primary human coronary artery smooth muscle cells;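 further: total protein by SRB staining as cytotoxicity measure in parallel cultures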
[20] = read-out: Thrombomodulin, THBD (gene 7056); test: BSK_CASM3C_Thrombomodulin: BioMAP Diversity Plus: CASM3C Assay for Thrombomodulin Biomarker Activity (AID 2283051); conditions: primary human coronary artery smooth muscle cells; actives raise or lower the signal;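 further: thrombomodulin protein level measured by ELISA 24 h after dosing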

With `CC1(C)NC(=O)NC1=O` the outcome [1] was “inactive”, the outcome [2] was “inactive” and the outcome [3] was “inactive”. For the same molecule, the outcome [4] was “inactive”, the outcome [5] was “inactive” and the outcome [6] was “inactive”. The outcome [7] was “inactive”, the outcome [8] was “inactive” and the outcome [9] was “inactive”. The outcome [10] was “inactive”, the outcome [11] was “inactive” and the outcome [12] was “inactive”. The outcome [13] was “inactive”, the outcome [14] was “inactive” and the outcome [15] was “inactive”. For the same molecule, the outcome [16] was “inactive”, the outcome [17] was “inactive” and the outcome [18] was “inactive”. For the same molecule, the outcome [19] was “inactive” and the outcome [20] was “inactive”.
In the case of `Cc1cc(=O)[nH]c(=S)[nH]1`, the outcome [1] is reported as “inactive”, the outcome [2] is reported as “inactive” and the outcome [3] is reported as “inactive”. For the same molecule, the outcome [4] was “inactive”, the outcome [5] was “inactive” and the outcome [6] was “inactive”. For the same molecule, the outcome [7] was “inactive”, the outcome [8] was “inactive” and the outcome [9] was “inactive”. For the same molecule, the outcome [10] was “inactive”, the outcome [11] was “inactive” and the outcome [12] was “inactive”. For the same molecule, the outcome [13] was “inactive”, the outcome [14] was “inactive” and the outcome [15] was “inactive”. The outcome [16] was “inactive”, the outcome [17] was “inactive” and the outcome [18] was “inactive”. The outcome [19] was “inactive” and the outcome [20] was “inactive”.
In the case of `CCCCc1ccc2c(n1)[C@@H](c1ccc(OC)cc1C[C@H](C)C(=O)O)[C@H](C(=O)O)[C@H]2c1ccc2c(c1)OCO2`, the outcome [1] is reported as “inactive”, the outcome [2] is reported as “inactive” and the outcome [3] is reported as “inactive”. The outcome [4] was “inactive”, the outcome [5] was “inactive” and the outcome [6] was “inactive”. For the same molecule, the outcome [7] was “inactive”, the outcome [8] was “inactive” and the outcome [9] was “inactive”. For the same molecule, the outcome [10] was “inactive”, the outcome [11] was “inactive” and the outcome [12] was “inactive”. The outcome [13] was “inactive”, the outcome [14] was “inactive” and the outcome [15] was “inactive”. For the same molecule, the outcome [16] was “inactive”, the outcome [17] was “inactive” and the outcome [18] was “inactive”. For the same molecule, the outcome [19] was “inactive” and the outcome [20] was “inactive”.
With `CCCCCCCCCCCCCCCC` the outcome [1] was “inactive”, the outcome [2] was “inactive” and the outcome [3] was “inactive”. The outcome [4] was “inactive”, the outcome [5] was “inactive” and the outcome [6] was “inactive”. The outcome [7] was “inactive”, the outcome [8] was “inactive” and the outcome [9] was “inactive”. For the same molecule, the outcome [10] was “inactive”, the outcome [11] was “inactive” and the outcome [12] was “inactive”. For the same molecule, the outcome [13] was “inactive”, the outcome [14] was “inactive” and the outcome [15] was “inactive”. For the same molecule, the outcome [16] was “inactive”, the outcome [17] was “inactive” and the outcome [18] was “inactive”. The outcome [19] was “inactive” and the outcome [20] was “inactive”.
With `Cc1cc(NC(=O)C(=O)O)cc(C)c1Oc1ccc(O)c2c1CCC2` the outcome [1] was “inactive”, the outcome [2] was “inactive” and the outcome [3] was “inactive”. The outcome [4] was “inactive”, the outcome [5] was “inactive” and the outcome [6] was “inactive”. The outcome [7] was “inactive”, the outcome [8] was “inactive” and the outcome [9] was “inactive”. For the same molecule, the outcome [10] was “inactive”, the outcome [11] was “inactive” and the outcome [12] was “inactive”. For the same molecule, the outcome [13] was “inactive”, the outcome [14] was “inactive” and the outcome [15] was “inactive”. The outcome [16] was “inactive”, the outcome [17] was “inactive” and the outcome [18] was “inactive”. For the same molecule, the outcome [19] was “inactive” and the outcome [20] was “inactive”.
For `NC(=O)Cn1c(=O)cc(CCN2CCN(c3nccc4sccc34)CC2)c2ccc(F)cc21`, the outcome [1] was “inactive”, the AC50 [2] was 7.88 µM (active) and the outcome [3] was “inactive”. The outcome [4] was “inactive”, the outcome [5] was “inactive” and the outcome [6] was “inactive”. For the same molecule, the outcome [7] was “inactive”, the outcome [8] was “inactive” and the outcome [9] was “inactive”. For the same molecule, the outcome [10] was “inactive”, the outcome [11] was “inactive” and the outcome [12] was “inactive”. The outcome [13] was “inactive”, the AC50 [14] was 27.5 µM (active) and the outcome [15] was “inactive”. The outcome [16] was “inactive”, the outcome [17] was “inactive” and the outcome [18] was “inactive”. For the same molecule, the outcome [19] was “inactive” and the outcome [20] was “inactive”.
For `CC(=O)OCCOCCOCCOC(C)=O`, the outcome [1] was “inactive”, the outcome [2] was “inactive” and the outcome [3] was “inactive”. The outcome [4] was “inactive”, the outcome [5] was “inactive” and the outcome [6] was “inactive”. The outcome [7] was “inactive”, the outcome [8] was “inactive” and the outcome [9] was “inactive”. For the same molecule, the outcome [10] was “inactive”, the outcome [11] was “inactive” and the outcome [12] was “inactive”. For the same molecule, the outcome [13] was “inactive”, the outcome [14] was “inactive” and the outcome [15] was “inactive”. For the same molecule, the outcome [16] was “inactive”, the outcome [17] was “inactive” and the outcome [18] was “inactive”. The outcome [19] was “inactive” and the outcome [20] was “inactive”.
